Reference: PubChem BioAssay
Values without a mark were called inactive. The list shows a part of the results. The source made the active and inactive calls.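 The calls were made as follows, unless noted: active = inhibition above the average of all tested compounds plus 3 SD (cut at about 40% in these data); inactive = the rest.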

What was measured:
[1] = molecular target: Bcl-2-like protein 1 (Homo sapiens) (UniProt Q07817); test: Bcl-xL inhibitors blocking Bim BH3 binding, confirmation, counter-screen for MCL1 inhibitor project, biochemical, fluorescence polarization (AID 2166;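 active = inhibition above a cutoff equal to the mean inhibition of all tested compounds plus 3 SD, cut at about 30% in these data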); conditions: GST-Bcl-xL / FITC-Bim BH3 peptide FP binding; at 10.9 µM; active compounds read high
Bcl-2-like protein 1 (Homo sapiens), sequence (Q07817 whole entry, looked up): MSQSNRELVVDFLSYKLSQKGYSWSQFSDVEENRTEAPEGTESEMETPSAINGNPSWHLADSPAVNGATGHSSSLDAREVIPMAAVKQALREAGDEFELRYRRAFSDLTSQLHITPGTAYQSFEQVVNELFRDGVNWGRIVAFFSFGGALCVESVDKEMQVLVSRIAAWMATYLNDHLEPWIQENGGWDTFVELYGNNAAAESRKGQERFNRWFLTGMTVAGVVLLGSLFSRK

[2] = molecular target: Induced myeloid leukemia cell differentiation protein Mcl-1 (Homo sapiens) (UniProt Q07820); test: inhibitors of MCL1 binding to BIM-BH3, confirmation, biochemical, fluorescence polarization, triplicate (AID 2168); conditions: GST-MCL1 / FITC-Bim-BH3 fluorescence polarization; at 10.9 µM; active compounds read high;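 also: 0% = DMSO wells and 100% = unlabeled Bim-BH3 control peptide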
Induced myeloid leukemia cell differentiation protein Mcl-1 (Homo sapiens), sequence (Q07820 whole entry, looked up): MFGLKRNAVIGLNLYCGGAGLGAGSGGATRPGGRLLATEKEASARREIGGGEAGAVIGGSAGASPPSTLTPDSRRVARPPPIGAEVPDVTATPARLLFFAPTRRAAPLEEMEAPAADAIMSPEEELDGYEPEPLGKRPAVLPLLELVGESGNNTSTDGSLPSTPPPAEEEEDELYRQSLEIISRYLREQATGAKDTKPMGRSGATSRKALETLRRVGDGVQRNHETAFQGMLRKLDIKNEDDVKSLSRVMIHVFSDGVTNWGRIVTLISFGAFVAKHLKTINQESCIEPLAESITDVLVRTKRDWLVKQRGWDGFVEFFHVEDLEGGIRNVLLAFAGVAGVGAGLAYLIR

[3] = molecular target: Glutathione S-transferase omega-1 (Homo sapiens) (UniProt P78417); test: GSTO1 inhibitor hit confirmation, counter-screen for RBBP9 inhibitor project, biochemical, fluorescence polarization, triplicate (AID 2176;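 active = inhibition above the primary screen's cutoff, its mean inhibition plus 3 SD, cut at about 35% in these data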;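 also: loss of polarization as inhibitors block binding of rhodamine sulfonate ester activity probe; 0% = GSTO1 with DMSO and 100% = wells lacking GSTO1 enzyme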); conditions: recombinant GSTO1, probe fluorescence polarization; at 5.96 µM; active compounds read high
Glutathione S-transferase omega-1 (Homo sapiens), sequence (P78417 whole entry, looked up): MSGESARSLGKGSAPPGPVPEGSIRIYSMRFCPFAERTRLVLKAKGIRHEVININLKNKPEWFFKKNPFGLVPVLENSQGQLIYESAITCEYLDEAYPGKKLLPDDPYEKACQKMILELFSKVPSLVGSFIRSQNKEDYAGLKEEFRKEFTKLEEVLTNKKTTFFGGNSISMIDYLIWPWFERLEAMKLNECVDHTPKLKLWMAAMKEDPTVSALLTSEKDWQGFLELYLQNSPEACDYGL

[4] = molecular target: Protein phosphatase methylesterase 1 (Homo sapiens) (UniProt Q9Y570); test: PME-1 inhibitor activity retest, confirmation, biochemical, fluorescence polarization, FP-Rh probe, triplicate (AID 2171;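 active = inhibition above the hit cutoff set in the earlier primary screen, cut at about 27% in these data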;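 also: 0% = enzyme with DMSO and 100% = wells lacking PME-1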); conditions: recombinant PME-1, FP-Rh probe fluorescence polarization; at 5.9 µM; active compounds read high
Protein phosphatase methylesterase 1 (Homo sapiens), sequence (Q9Y570 whole entry, looked up): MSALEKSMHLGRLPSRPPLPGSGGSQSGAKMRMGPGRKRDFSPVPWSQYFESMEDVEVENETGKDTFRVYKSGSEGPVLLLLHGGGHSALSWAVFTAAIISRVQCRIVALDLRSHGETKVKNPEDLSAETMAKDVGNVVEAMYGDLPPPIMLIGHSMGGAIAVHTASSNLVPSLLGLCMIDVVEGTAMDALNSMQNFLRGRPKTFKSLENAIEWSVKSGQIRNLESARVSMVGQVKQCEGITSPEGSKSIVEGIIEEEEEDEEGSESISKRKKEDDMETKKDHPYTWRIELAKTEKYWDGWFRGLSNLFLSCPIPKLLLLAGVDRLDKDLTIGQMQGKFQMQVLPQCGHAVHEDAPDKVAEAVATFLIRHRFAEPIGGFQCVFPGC

[5] = StAR promoter reporter inhibitors, counter-screen for LRH-1 inverse agonist project, cell-based, luminescence, high throughput (AID 651611; in the data active = inhibition above about 28%); conditions: StAR promoter luciferase reporter counterscreen, at 3.6 µM, active compounds read high
[6] = molecular target: Nuclear receptor subfamily 5 group A member 2 (Homo sapiens) (UniProt O00482); test: LRH-1 (NR5A2) inverse agonists, retest, confirmation, cell-based, luminescence (AID 651613; in the data active = inhibition above about 42%;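 also: HEK293T cells co-transfected with LRH-1 and StAR promoter luciferase reporter; 0% = vehicle wells and 100% = parental cells lacking receptor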); conditions: cell-based LRH-1 luciferase reporter, inverse agonism; at 3.6 µM; active compounds read high
Nuclear receptor subfamily 5 group A member 2 (Homo sapiens), sequence (O00482 whole entry, looked up): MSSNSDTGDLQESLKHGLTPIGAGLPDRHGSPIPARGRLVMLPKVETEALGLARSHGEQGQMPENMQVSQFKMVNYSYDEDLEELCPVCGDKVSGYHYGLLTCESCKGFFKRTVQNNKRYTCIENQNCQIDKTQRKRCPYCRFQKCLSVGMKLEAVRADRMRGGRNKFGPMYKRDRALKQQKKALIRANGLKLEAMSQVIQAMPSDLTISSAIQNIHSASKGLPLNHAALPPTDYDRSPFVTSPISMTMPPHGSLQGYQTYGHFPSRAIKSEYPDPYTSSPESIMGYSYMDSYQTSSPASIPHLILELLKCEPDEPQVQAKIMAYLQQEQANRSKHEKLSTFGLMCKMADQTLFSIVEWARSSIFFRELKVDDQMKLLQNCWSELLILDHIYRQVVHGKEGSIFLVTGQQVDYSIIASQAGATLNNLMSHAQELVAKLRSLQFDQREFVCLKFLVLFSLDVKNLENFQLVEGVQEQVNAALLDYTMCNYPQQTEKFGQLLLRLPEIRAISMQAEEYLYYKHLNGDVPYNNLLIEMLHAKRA

[7] = molecular target: Steroidogenic factor 1 (Homo sapiens) (UniProt Q13285); test: SF1 (NR5A1) inverse agonists, counter-screen for LRH-1 inverse agonist project, cell-based, luminescence, high throughput (AID 651614; in the data active = inhibition above about 44%;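 also: cells cotransfected with StAR promoter reporter and SF1 expression vector; 0% = vehicle on cells with receptor and 100% = vehicle on cells lacking receptor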); conditions: cell-based SF1 luciferase reporter, at 3.6 µM, active compounds read high
Steroidogenic factor 1 (Homo sapiens), sequence (Q13285 whole entry, looked up, the tested form may be a part): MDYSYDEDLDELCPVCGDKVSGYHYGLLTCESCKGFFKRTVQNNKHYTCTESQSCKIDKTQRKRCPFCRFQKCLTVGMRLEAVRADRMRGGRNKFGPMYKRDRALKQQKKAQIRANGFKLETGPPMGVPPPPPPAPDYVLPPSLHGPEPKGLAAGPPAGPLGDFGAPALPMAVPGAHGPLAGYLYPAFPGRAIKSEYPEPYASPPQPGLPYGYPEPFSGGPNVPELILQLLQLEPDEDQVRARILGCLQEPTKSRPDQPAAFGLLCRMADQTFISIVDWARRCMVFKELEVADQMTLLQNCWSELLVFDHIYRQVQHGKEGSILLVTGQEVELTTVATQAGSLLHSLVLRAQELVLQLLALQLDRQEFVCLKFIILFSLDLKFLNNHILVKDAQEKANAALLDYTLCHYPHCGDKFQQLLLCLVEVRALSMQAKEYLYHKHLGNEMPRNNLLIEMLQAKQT

[8] = VP16 transactivation reporter inhibitors, counter-screen for LRH-1 inverse agonist project, cell-based, luminescence, high throughput (AID 651615; in the data active = inhibition above about 33%); conditions: Gal4-VP16 luciferase reporter cells, at 3.6 µM, active compounds read high
[9] = molecular target: Protein-arginine deiminase type-4 (Homo sapiens) (UniProt Q9UM07); test: human PAD4 inhibitors, confirmation, biochemical, fluorescence polarization (AID 488796;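 active = mean inhibition across replicates above the hit cutoff set by the earlier primary screen, cut at about 15% in these data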;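 also: inhibitors block active-site labeling by the probe so polarization falls; 0% = PAD4 with probe and DMSO and 100% = probe without PAD4 enzyme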); conditions: recombinant PAD4, RCA probe fluorescence polarization; at 6.36 µM; active compounds read high
Protein-arginine deiminase type-4 (Homo sapiens), sequence (Q9UM07 whole entry, looked up): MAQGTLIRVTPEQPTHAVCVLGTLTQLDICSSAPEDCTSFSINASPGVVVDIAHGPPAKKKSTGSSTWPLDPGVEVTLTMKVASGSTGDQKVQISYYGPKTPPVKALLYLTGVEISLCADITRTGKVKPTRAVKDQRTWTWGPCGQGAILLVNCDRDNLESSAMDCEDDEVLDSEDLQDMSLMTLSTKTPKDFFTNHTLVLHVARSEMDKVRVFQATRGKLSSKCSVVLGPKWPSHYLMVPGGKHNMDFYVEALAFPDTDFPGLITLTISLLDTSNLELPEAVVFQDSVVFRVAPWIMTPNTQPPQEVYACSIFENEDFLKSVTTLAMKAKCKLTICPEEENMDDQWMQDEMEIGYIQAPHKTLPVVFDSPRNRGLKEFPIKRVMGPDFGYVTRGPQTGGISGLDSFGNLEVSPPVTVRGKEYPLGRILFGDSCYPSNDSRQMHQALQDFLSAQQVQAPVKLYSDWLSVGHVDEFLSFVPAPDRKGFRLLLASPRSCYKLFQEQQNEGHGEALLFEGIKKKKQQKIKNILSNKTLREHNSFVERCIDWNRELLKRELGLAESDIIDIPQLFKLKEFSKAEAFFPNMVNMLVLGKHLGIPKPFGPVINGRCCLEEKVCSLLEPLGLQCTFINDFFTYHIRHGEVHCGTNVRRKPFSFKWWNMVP

[10] = growth loss of phage-infected E. coli expressing H. pylori AddAB, confirmation, AddAB inhibitor project, absorbance, E. coli V3065, T4 phage, triplicate (AID 488942;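 active = mean inhibition above a set limit taken from the earlier primary screen, cut at about 13% in these data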;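 also: higher means less bacterial growth since AddAB block lets phage replicate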); conditions: OD, at 11.9 µM, active compounds read high, T4 phage with gene 2 nonsense mutations
[11] = growth loss of RecBCD+ E. coli with mutant T4 phage, counter-screen for AddAB inhibitor project, absorbance, V66 E. coli (AID 488955;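 active = mean inhibition above the mean of solvent-only control wells plus 3 SD, cut at about 4% in these data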;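 also: optical density read after an 18 h incubation at 37 °C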); conditions: OD growth, at 11.9 µM, active compounds read high
[12] = bacterial viability inhibition counter-screen, confirmation, counter-screen for AddAB inhibitor project, absorbance (AID 488956; in the data active = inhibition above about 25%); conditions: absorbance (AddAB counterscreen), at 11.9 µM, active compounds read high
[13] = molecular target: Serine protease HTRA1 (Homo sapiens) (UniProt Q92743); test: HTRA1 protease inhibitors, retest, confirmation, biochemical, fluorescence polarization (AID 540248;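 active = mean inhibition over three repeats above a set limit taken from the earlier primary screen, cut at about 37% in these data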;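 also: 0% = HTRA1 with DMSO and 100% = wells lacking HTRA1; inhibitors block probe binding so polarization drops and inhibition rises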); conditions: recombinant HTRA1, FP-rhodamine activity-based probe, at 5.96 µM, active compounds read high
[14] = compounds interfering with TAMRA-BSA probe, counter-screen for TCR-CD3 interaction inhibitor project, biochemical, fluorescence, TAMRA-labeled BSA (AID 652035; in the data active = inhibition above about 23%;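 also: 0% = buffer low control and 100% = reference high control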); conditions: TAMRA-labeled BSA probe fluorescence counterscreen; at 9.4 µM; active compounds read high
[15] = test system: T-cell receptor (TCR)-CD3 interaction, human; test: TCR-CD3 interaction inhibitors, retest, confirmation, biochemical, fluorescence, TAMRA-labeled TCR probe (AID 652036; in the data active = inhibition above about 19%); conditions: TAMRA-labeled TCR probe fluorescence binding assay; at 9.4 µM; active compounds read high
[16] = molecular target: (Lyso)-N-acylphosphatidylethanolamine lipase (Mus musculus) (UniProt Q8VD66); test: ABHD4 inhibitors, retest, confirmation, biochemical, fluorescence polarization, mouse (AID 720658;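 active = mean inhibition across replicates above the hit cutoff set in the primary screen, cut at about 30% in these data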;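 also: 0% = wild-type ABHD4 with DMSO and 100% = catalytically dead S159A mutant with DMSO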); conditions: purified mABHD4, FP-Rh probe fluorescence polarization; at 8.92 µM; active compounds read high
[17] = molecular target: Toll-like receptor 9 (Homo sapiens) (UniProt Q9NR96); test: TLR9-MyD88 association inhibitors, retest, confirmation, cell-based, CHO, BLA complementation, fluorescence, triplicate (AID 540250;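 active = mean inhibition across three repeats above about 21% taken from the earlier screen, limit read from the data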;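 also: blue over green emission ratio reports constitutive TLR9 MyD88 association via BLA complementation; 0% = DMSO vehicle wells and 100% = clavulanate BLA inhibitor wells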); conditions: CCF4 FRET ratio, at 4.98 µM, active compounds read high
[18] = beta-lactamase reporter inhibitors in CHO cells, artefact control for TLR9-MyD88 binding inhibitor project, cell-based, fluorescence (AID 540251;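 active = mean inhibition above a 50% cutoff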;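 also: counterscreen of TLR9-MyD88 hits on CMV-driven BLA in CHO-K1 cells; 0% = DMSO alone and 100% = clavulanate blocking BLA; higher means less blue over green ratio so more BLA blockade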); conditions: CHO-BLA cells, CCF4 FRET ratio, at 4.98 µM, active compounds read high
[19] = CHO cell viability loss – luminescence, single concentration, cytotoxicity control for TLR9-MyD88 binding inhibitor project (AID 588336; in the data active = inhibition above about 11%); conditions: TLR9-MyD88 CHO cells cytotoxicity, at 4.98 µM, active compounds read high
[20] = molecular target: Receptor-interacting serine/threonine-protein kinase 2 (Homo sapiens) (UniProt O43353); test: NOD2-RIPK2 binding disruptors, retest, confirmation, fluorescence, CHO cells, BLA complementation, triplicate (AID 624370;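 active = mean inhibition across replicates above a set limit taken from the earlier primary screen, cut at about 21% in these data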;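 also: 0% = DMSO-only wells and the high end = clavulanate BLA-blocked wells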); conditions: CCF4 FRET, at 4.98 µM, active compounds read high
[21] = beta-lactamase reporter inhibitors in CHO cells, confirmation, artefact control for NOD2-RIPK2 interaction inhibitor project, cell-based, CHO-K1 CMV-bla, CCF4 FRET, fluorescence (AID 624371;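 active = mean inhibition above the low-control mean inhibition plus three low-control SD, cut at about 11% in these data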;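 also: 0% = DMSO only wells and 100% = clavulanate high control wells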); conditions: CCF4 FRET ratio, counterscreen, at 4.98 µM, active compounds read high
[22] = molecular target: Oxysterols receptor LXR-beta (Homo sapiens) (UniProt P55055); test: LXR agonists, Gal4 luciferase reporter, confirmation, counter-screen for hcDAF-12 agonist project, cell-based, luminescence, HEK293, H. contortus campaign (AID 743027;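 active = mean percent activation of the reporter above a cutoff set as the average over tested compounds plus their standard deviation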); conditions: HEK293 Gal4-LXR tk-luc reporter, 24 h, at 6.8 µM, active compounds read high, normalized: DMSO 0%, positive control 100%
Oxysterols receptor LXR-beta (Homo sapiens), sequence (P55055 whole entry, looked up, the tested form may be a part): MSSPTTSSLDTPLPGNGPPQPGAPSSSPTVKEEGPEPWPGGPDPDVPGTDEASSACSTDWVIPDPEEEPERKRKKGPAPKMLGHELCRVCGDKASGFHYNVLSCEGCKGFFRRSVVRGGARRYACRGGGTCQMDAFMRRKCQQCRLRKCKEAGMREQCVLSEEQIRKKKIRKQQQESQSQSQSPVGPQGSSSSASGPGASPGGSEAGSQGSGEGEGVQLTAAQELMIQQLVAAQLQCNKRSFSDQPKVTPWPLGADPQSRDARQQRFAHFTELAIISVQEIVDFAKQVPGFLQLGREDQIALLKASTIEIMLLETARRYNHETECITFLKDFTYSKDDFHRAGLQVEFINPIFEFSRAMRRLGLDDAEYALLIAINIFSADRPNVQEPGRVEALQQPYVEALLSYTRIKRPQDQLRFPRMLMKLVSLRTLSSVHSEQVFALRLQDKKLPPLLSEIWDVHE

[23] = test system: Nuclear hormone receptor DAF-12 (Haemonchus contortus); test: H. contortus DAF-12 receptor agonists, confirmation, cell-based, luminescence, HEK293, lit1-tk-luc, triplicate (AID 743032;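 active = mean activation across triplicate tests above the threshold derived from the earlier primary screen, cut at about 5.5% in these data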;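 also: 0% = DMSO only wells and 100% = 3 µM Δ7-dafachronic acid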); conditions: HEK293 hcDAF-12 lit1-tk-luc reporter, at 6.8 µM, active compounds read high, % of Δ7-dafachronic acid response
[24] = molecular target: Nuclear receptor coactivator 3 (Homo sapiens) (UniProt Q9Y6Q9); test: SRC3 coactivator transcriptional activity inhibitors, confirmation, cell-based, luminescence, quadruplicate (AID 588792;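 active = mean inhibition over 43.08%, the solvent-only control mean plus 3 SD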;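 also: 0% = DMSO treated cells and 100% = gossypol at 36 µM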); conditions: HEK293 GAL4-SRC3 luciferase reporter, at 3.6 µM, active compounds read high
Nuclear receptor coactivator 3 (Homo sapiens), sequence (Q9Y6Q9 whole entry, looked up, the tested form may be a part): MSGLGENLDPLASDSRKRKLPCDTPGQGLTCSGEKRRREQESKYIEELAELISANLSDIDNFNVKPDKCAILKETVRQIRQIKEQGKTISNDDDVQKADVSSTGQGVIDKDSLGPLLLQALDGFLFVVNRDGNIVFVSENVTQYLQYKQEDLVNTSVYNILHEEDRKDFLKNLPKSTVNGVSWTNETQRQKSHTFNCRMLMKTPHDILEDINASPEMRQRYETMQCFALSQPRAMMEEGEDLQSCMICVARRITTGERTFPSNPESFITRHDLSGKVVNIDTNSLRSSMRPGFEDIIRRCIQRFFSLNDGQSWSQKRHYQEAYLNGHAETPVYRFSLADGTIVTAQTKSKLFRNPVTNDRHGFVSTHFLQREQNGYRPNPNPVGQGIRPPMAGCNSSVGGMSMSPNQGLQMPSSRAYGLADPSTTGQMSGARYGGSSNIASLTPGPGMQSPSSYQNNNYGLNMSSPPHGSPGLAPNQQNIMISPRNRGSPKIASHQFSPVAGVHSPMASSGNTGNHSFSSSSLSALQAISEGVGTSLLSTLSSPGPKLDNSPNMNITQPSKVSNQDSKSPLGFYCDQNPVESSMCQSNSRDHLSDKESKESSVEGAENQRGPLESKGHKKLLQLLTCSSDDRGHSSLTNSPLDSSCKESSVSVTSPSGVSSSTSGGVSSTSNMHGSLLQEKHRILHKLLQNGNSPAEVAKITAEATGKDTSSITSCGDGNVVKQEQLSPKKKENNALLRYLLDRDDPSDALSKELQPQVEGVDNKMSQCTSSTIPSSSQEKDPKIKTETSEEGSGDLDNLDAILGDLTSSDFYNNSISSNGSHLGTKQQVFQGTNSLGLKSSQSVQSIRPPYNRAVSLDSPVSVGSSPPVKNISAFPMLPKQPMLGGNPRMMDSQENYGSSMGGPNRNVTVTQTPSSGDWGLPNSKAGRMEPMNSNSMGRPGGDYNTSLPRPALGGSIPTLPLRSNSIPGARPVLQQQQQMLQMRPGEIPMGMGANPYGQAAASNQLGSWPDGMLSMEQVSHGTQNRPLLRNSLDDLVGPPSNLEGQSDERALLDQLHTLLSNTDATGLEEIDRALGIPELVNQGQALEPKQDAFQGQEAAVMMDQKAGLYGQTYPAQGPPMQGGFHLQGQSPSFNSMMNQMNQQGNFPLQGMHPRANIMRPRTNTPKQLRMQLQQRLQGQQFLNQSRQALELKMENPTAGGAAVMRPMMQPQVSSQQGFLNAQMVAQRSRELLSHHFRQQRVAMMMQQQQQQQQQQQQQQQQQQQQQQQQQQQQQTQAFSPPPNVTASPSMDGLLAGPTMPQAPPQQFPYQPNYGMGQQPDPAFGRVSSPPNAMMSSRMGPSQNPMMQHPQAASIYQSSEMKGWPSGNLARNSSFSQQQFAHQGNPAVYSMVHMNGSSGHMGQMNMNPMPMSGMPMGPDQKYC

[25] = test system: transactivating tegument protein VP16 (Human herpesvirus 1), Gal4-VP16 luciferase reporter; test: VP16 transactivation inhibitors, counter-screen for SRC3 inhibitor project, cell-based, luminescence, high throughput (AID 588794; in the data active = inhibition above about 30%); conditions: mammalian cells, VP16-driven luciferase reporter luminescence; at 3.6 µM; active compounds read high
[26] = molecular target: Nuclear receptor coactivator 1 (Homo sapiens) (UniProt Q15788); test: SRC1 coactivator transcriptional activity inhibitors, confirmation, cell-based, luminescence, quadruplicate (AID 588820;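 active = mean inhibition above 46.68%, the untreated control wells mean plus 3 SD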;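 also: 0% = DMSO wells and 100% = gossypol 36 µM treated wells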); conditions: HEK293 GAL4-SRC1 luciferase reporter, at 3.6 µM, active compounds read high
[27] = VP16 transactivation inhibitors, counter-screen for SRC1 inhibitor project, cell-based, luminescence, high throughput (AID 588824; in the data active = inhibition above about 25%); conditions: cell-based VP16 transactivation luciferase luminescence; at 3.6 µM; active compounds read high
[28] = molecular target: Insulin-degrading enzyme (Homo sapiens) (UniProt P14735); test: human IDE inhibitors in live cells, confirmation, fluorescence polarization, HEK cells, FAbetaB substrate (AID 435028;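 active = mean inhibition across triplicate wells above the cutoff set by the earlier primary insulin-degrading enzyme screen, cut at about 16% in these data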;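 also: 0% = DMSO wells and 100% = 60 µM reference IDE inhibitor Ii1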); conditions: FAbetaB cleavage, at 5.59 µM, active compounds read high
[29] = cytotoxicity in HEK cells, cytotoxicity control for IDE inhibitor project, cell-based, luminescence (AID 449730; in the data active = inhibition above about 22%;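 also: 0% = vehicle wells and 100% = reference cytotoxic drug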); conditions: HEK293 cytotoxicity, ATP luminescence; at 5.59 µM; active compounds read high
[30] = molecular target: Platelet-activating factor acetylhydrolase (Homo sapiens) (UniProt Q13093); test: pPAFAH (PLA2G7) enzyme inhibitors, confirmation, biochemical, fluorescence polarization, human (AID 463230;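 active = mean inhibition of the triplicate above the hit cutoff set for the earlier primary screen, cut at about 25% in these data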;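 also: 0% = enzyme with DMSO and 100% = wells lacking pPAFAH enzyme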); conditions: recombinant pPAFAH, FP-Rh probe fluorescence polarization; at 3.39 µM; active compounds read high

SMILES: O=C(C[n+]1cc(Br)cc2ccccc21)c1ccc(F)cc1
- inhibition [1]: 23%
- inhibition [2]: 22.2%

SMILES: O=C(COC(=O)c1ccccc1C(=O)N1CCN(c2ccccc2)CC1)NCc1ccccc1
- inhibition [1]: 22.1%
- inhibition [2]: 16.5%

SMILES: Fc1ccc(CNc2nc3ccccc3n3nnnc23)cc1
- inhibition [1]: 36.6% (active)
- inhibition [2]: 41.3% (active)

SMILES: Cc1ccc(S(=O)(=O)C(C#N)c2nc3ccccc3nc2N2CCCC2)cc1C (configuration not stated)
- inhibition [1]: 74.9% (active)
- inhibition [2]: 82.8% (active)
- inhibition [3]: 26.5%

SMILES: O=c1[nH]c(C2CCN(S(=O)(=O)c3ccc(F)cc3)CC2)nc2c1nnn2Cc1ccc2c(c1)OCCO2
- inhibition [4]: 41% (active)

SMILES: COc1ccc(Nc2nc(-c3cccnc3)nc3ccccc23)cn1
- inhibition [1]: 90.3% (active)
- inhibition [2]: 114% (active)
- inhibition [5]: 28.2% (active)
- inhibition [6]: 43.9% (active)
- inhibition [7]: 53.2% (active)
- inhibition [8]: -10.3%

SMILES: COc1ncnc2c1N=C1CC(C)(C)CC(N)=C1S2
- inhibition [1]: 144% (active)
- inhibition [2]: 181% (active)
- inhibition [9]: 24.1% (active)

SMILES: Oc1ccc(/C=N/Nc2ccnc3cc(Cl)ccc23)c(O)c1
- inhibition [4]: 19%

SMILES: O=c1ccc2c(-c3ccccc3S(=O)(=O)O)c3ccc(O)c(O)c3oc-2c1O
- inhibition [1]: 82.9% (active)
- inhibition [2]: 67.6% (active)
- inhibition [10]: 7.55%
- inhibition [11]: 11% (active)
- inhibition [12]: 2.03%
- inhibition [13]: -1.72%
- inhibition [14]: -101%
- inhibition [15]: -20.4%
- inhibition [16]: -24.3%

SMILES: CC[C@]1(O)C[C@@H]2CN(CCc3c([nH]c4ccccc34)[C@@](C(=O)OC)(c3cc4c(cc3OC)N(C)[C@H]3[C@@](O)(C(=O)OC)[C@H](OC(C)=O)[C@]5(CC)C=CCN6CC[C@]43[C@@H]65)C2)C1
- inhibition [1]: 27.1%
- inhibition [2]: 35.2%
- inhibition [6]: 42.5% (active)
- inhibition [7]: 61.2% (active)

SMILES: Cc1ccc(S(=O)(=O)Oc2cccc(/C=N/Nc3ccc(C(=O)O)cc3)c2)cc1
- inhibition [4]: 94% (active)

SMILES: Cc1ccc(Nc2c([N+](=O)[O-])ccc3c2=NC2(CCCCC2)N=3)cc1
- inhibition [4]: 44.3% (active)

SMILES: CCN1CC=C2C(C#N)=C(N)C(C#N)(C#N)[C@H](c3ccoc3)[C@H]2C1
- inhibition [1]: 97.5% (active)
- inhibition [2]: 114% (active)
- inhibition [9]: 10.3%

SMILES: Cc1ccc(N=Cc2nc(/C=C/c3cccc([N+](=O)[O-])c3)oc2O)cc1
- inhibition [4]: 30.2% (active)

SMILES: Nc1cccc2c1C(=O)N(Cc1nnc(-c3ccccc3Br)o1)C2=O
- inhibition [1]: 51.2% (active)
- inhibition [2]: 69% (active)
- inhibition [17]: 16.4%
- inhibition [18]: 19.9%
- inhibition [19]: 3.2%
- inhibition [20]: 37.4% (active)
- inhibition [21]: 41.6% (active)

SMILES: Cc1ccc(C(=O)N/N=C/c2ccc(-c3ccc(Br)cc3[N+](=O)[O-])o2)o1
- inhibition [4]: 33.1% (active)

SMILES: CCCN(CC(=O)Nc1ccccc1C)C(=O)COC(=O)CSc1ccc([N+](=O)[O-])cc1
- inhibition [4]: 17.4%

SMILES: COc1cc2nc(Nc3ccc(C)c(Cl)c3)nc(N)c2cc1OC
- inhibition [4]: 49.4% (active)

SMILES: Cc1nn(C(=O)c2ccoc2C)c(N)c1-c1ccccc1
- inhibition [1]: 1.59%
- inhibition [2]: -8.2%
- inhibition [9]: 1.71%
- activation [22]: 0.39%
- activation [23]: 2.6%

SMILES: Cc1cccn2c(=O)c3cc(C(=O)NCCN4CCOCC4)c(=N)n(Cc4cccnc4)c3nc12
- inhibition [1]: 55.8% (active)
- inhibition [2]: 65.7% (active)
- inhibition [24]: 22.5%
- inhibition [25]: 20.1%
- inhibition [26]: 24.4%
- inhibition [27]: 17.3%
- inhibition [5]: 21.2%
- inhibition [6]: 57.8% (active)
- inhibition [7]: 49.1% (active)
- inhibition [8]: 28.6%

SMILES: O=C(Nc1ccc(N2CCOCC2)cc1)Nc1ccc2nc(-c3ccco3)c(-c3ccco3)nc2c1
- inhibition [4]: 39.5% (active)

SMILES: C=CCN=c1scc(-c2ccco2)n1/N=C/c1ccc(O)c(O)c1O
- inhibition [4]: -17.6%

SMILES: COc1cccc(NC(=O)Nc2ccc3c(c2)N(C)C(=O)CS3)c1
- inhibition [4]: 9.42%

SMILES: CCCC1OC23CCCCC2C(C#N)(C#N)C1(C#N)C(=N)O3 (configuration not stated)
- inhibition [1]: 19.5%
- inhibition [2]: 21%
- inhibition [14]: 20%
- inhibition [15]: 10.8%

SMILES: CC(C)(C)c1cc(C(=O)N/N=C/c2ccc(-c3ccccc3[N+](=O)[O-])o2)n[nH]1
- inhibition [4]: 1.81%

SMILES: Cc1cc(C)c(/C=C2\C(=O)Nc3ccccc32)[nH]1
- inhibition [1]: 147% (active)
- inhibition [2]: 168% (active)
- inhibition [28]: 83.6% (active)
- inhibition [29]: 5.65%
- activation [22]: 0.33%
- activation [23]: 7.13% (active)

SMILES: COc1ccc(N=Nc2nc(-c3ccccc3)c(-c3ccccc3)[nH]2)cc1
- inhibition [4]: 10.8%

SMILES: O=C(OCCN(C1=NS(=O)(=O)c2ccccc21)c1ccc(Cl)cc1)c1ccco1
- inhibition [4]: 20.6%

SMILES: CC12CCC(C(=O)N(NC(=O)c3ccccc3O)C1=O)C2(C)C (configuration not stated)
- inhibition [1]: 10.1%
- inhibition [2]: 41.1% (active)
- inhibition [14]: 23.1% (active)
- inhibition [15]: 30% (active)

SMILES: COc1ccc(N2CC(C(=O)NCCN3C(=O)S/C(=C\c4cccnc4)C3=O)CC2=O)c(OC)c1 (configuration not stated)
- inhibition [1]: -1.58%
- inhibition [2]: -8.97%
- inhibition [30]: 0.49%
